# Laboratory results: PubChem BioAssay AID999 (SRMLSC, 2007)
# Unmarked numbers belong to inactive results. Activity calls are given as the source filed them.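 How the source made its calls: active means viability at or below 21.59%, 3 SD under the median of tested compounds; inactive means the rest.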
# Assay: growth suppression of PTEN-null HCT116 cells, cell-based, validation, diverse DP compound set (AID 999);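 further: 100% = median luminescence of untreated cell control wells and 0% = no signal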
# Settings: CellTiter-Glo, 60 h, at 10 µM, stronger effect = lower value
row,SMILES,viability
1,NC(=O)c1cccc(N)c1,94.5%
2,COc1ccc2cc([C@H](C)C(=O)O)ccc2c1,85.6%
3,CCn1cc(C(=O)O)c(=O)c2ccc(C)nc21,98.4%
4,O=c1[nH]cc(F)c(=O)[nH]1,58.9%
5,O=C(O)c1ccccc1O,98.7%
6,COc1ccc(C2CNC(=O)C2)cc1OC1CCCC1 (stereo not given),96.5%
7,CCN(CC)C(=S)SSC(=S)N(CC)CC,89.6%
8,CC[C@@]1([C@@H]2O[C@@H]([C@H]3O[C@@](O)(CO)[C@H](C)C[C@@H]3C)C[C@@H]2C)CC[C@H]([C@]2(C)CC[C@]3(C[C@H](O)[C@@H](C)[C@@H]([C@@H](C)[C@@H](OC)C(C)C(=O)O)O3)O2)O1 (stereo not given in full),63.5%
9,CC[n+]1c(-c2ccccc2)c2cc(N)ccc2c2ccc(N)cc21,20.1% (active)
10,CN=C(NC#N)NCCSCc1nc[nH]c1C,99.4%
11,CC1=C(/C=C/C(C)=C/C=C/C(C)=C/C=C/C=C(C)/C=C/C=C(C)/C=C/C(=O)[C@]2(C)C[C@@H](O)CC2(C)C)C(C)(C)C[C@H](O)C1,80.7%
12,Nc1c2c(nc3ccccc13)CCCC2,107%
13,CC1(C)CCC[C@@](C)([C@H]2CC[C@]3(C)[C@@H]2[C@H](O)C[C@@H]2[C@@]4(C)CC[C@H](O)C(C)(C)[C@@H]4[C@@H](O)C[C@]23C)O1,100%
14,CC(=O)N1CCN(c2ccc(OC[C@H]3CO[C@](Cn4ccnc4)(c4ccc(Cl)cc4Cl)O3)cc2)CC1,70.7%
15,CC1(C)OC2CC(=O)OCC23C1CC(=O)C1(C)C3CC[C@@]2(C)[C@H](c3ccoc3)OC(=O)C3OC312 (stereo not given in full),97.3%
16,Cc1c(C)c2c(c(C)c1O)CCC(C)(COc1ccc(CC3SC(=O)NC3=O)cc1)O2 (stereo not given),79.8%
17,CC(C)=CCC[C@](C)(O[C@@H]1O[C@H](CO)[C@@H](O)[C@H](O)[C@H]1O)[C@H]1CC[C@]2(C)[C@@H]1[C@H](O)C[C@@H]1[C@@]3(C)CC[C@H](O[C@@H]4O[C@H](CO)[C@@H](O)[C@H](O)[C@H]4O[C@@H]4O[C@H](CO)[C@@H](O)[C@H](O)[C@H]4O)C(C)(C)[C@@H]3[C@@H](O)C[C@]12C,92%
18,CCOC(=O)c1c(N)sc(C)c1-c1ccccc1,105%
19,O=C(O)c1cc(=O)c2c(OCC(O)COc3cccc4oc(C(=O)O)cc(=O)c34)cccc2o1,98.8%
20,COc1ccc(CCN(C)CCCC(C#N)(c2ccc(OC)c(OC)c2)C(C)C)cc1OC (stereo not given),85.1%
21,COc1c(C)c2c(c(O)c1C/C=C(\C)CCC(=O)O)C(=O)OC2,40.1%
22,O=c1c2ccccc2nc2n1CCc1c-2[nH]c2ccccc12,93.4%
23,Nc1ccn([C@H]2CC[C@@H](CO)O2)c(=O)n1,93.9%
24,C[C@@H]1CC[C@]2(C(=O)O)CC[C@]3(C)C(=CCC4[C@@]5(C)C[C@@H](O)[C@H](O)[C@@](C)(CO)C5CC[C@]43C)C2[C@H]1C (stereo not given in full),94.3%
25,CNCCC(Oc1ccc(C(F)(F)F)cc1)c1ccccc1 (stereo not given),85.8%
26,COc1cc([C@@H]2c3cc4c(cc3[C@H](O)[C@H]3COC(=O)[C@H]23)OCO4)cc(OC)c1OC,24.6%
27,C=C(C)[C@H]1CC=C(CO)CC1,96%
28,COc1ccc(Cl)cc1C(=O)NCCc1ccc(S(=O)(=O)NC(=O)NC2CCCCC2)cc1,107%
29,CC[N+](CC)(CC)CC(=O)Nc1c(C)cccc1C,105%
30,C=C1C(=O)[C@]23[C@H](O)[C@H]1CC[C@H]2[C@@]12COC3(O)[C@H](O)[C@@H]1C(C)(C)CC[C@@H]2O,76.4%
